Experiment [1] can be described thus: ACEA_ER_80hr: ACEA Biosciences xCELLigence Real-Time Cell Analysis on Estrogen Receptor Agonism for Proliferation (AID 2282667; active means hit-call score of the fitted dose curve at least 0.9, where 1 is the maximum). As to conditions: T47D proliferation, impedance (xCELLigence), 80 h. The method, boiled down:
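Real-time electrical impedance tracked growth of the human breast line T47D, with the 80 h post-dosing value used. Dosing spanned eight 1:4 steps down from a 100 uM final top concentration, run in duplicate.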

The nature of experiment [2]: ATG_CRE_CIS: Attagene CIS-FACTORIAL HepG2 Assay for human cAMP Responsive Element (CRE) binding protein 3 (AID 2282926). The following applies: HepG2 CRE cis-reporter, Attagene multiplexed mRNA; actives raise or lower the signal. The method, boiled down: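 Assay format: transient reporter transfection of HepG2, 24 h treatment, total RNA isolation with DNase I step. Reporter abundance read by fluorescence after PCR and capillary separation; DMSO-normalised gain or loss fitting.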

For experiment [3], the target named is CCAAT/enhancer-binding protein beta (Homo sapiens) (UniProt P17676). In words: ATG_C_EBP_CIS: Attagene CIS-FACTORIAL HepG2 Assay for human CCAAT/Enhancer Binding Protein (C/EBP) beta (AID 2282927). As to conditions: HepG2 Attagene cis-factorial transcription factor reporter; actives raise or lower the signal. The method, boiled down: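 Changes in reporter mRNA, rather than exogenous chimeric receptor activity, reflect native C/EBP signalling in transfected HepG2 cells dosed for 24 h; transcripts are detected by RT-PCR and capillary electrophoresis.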
CCAAT/enhancer-binding protein beta (Homo sapiens), sequence (P17676 whole entry, looked up): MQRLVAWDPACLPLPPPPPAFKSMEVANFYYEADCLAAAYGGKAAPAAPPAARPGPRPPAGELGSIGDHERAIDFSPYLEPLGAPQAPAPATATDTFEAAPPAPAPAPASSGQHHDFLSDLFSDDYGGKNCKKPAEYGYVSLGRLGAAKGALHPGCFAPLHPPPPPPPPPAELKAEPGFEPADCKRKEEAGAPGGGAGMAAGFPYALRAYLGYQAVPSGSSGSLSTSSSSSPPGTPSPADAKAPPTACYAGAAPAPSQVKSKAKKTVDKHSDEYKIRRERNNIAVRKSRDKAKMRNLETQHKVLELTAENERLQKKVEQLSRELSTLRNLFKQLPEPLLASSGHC

Experiment [4] can be described thus: ATG_CMV_CIS: Attagene CIS-FACTORIAL HepG2 Assay for human CMV (Internal Marker) (AID 2282928).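 Further: endpoint acts as a background internal control marker rather than a target.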 As to conditions: HepG2 CMV promoter reporter, transcription factor profiling; actives raise or lower the signal. The method, boiled down: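 Reporter transcripts from transfected HepG2 cells are isolated after 24 h of chemical dosing, reverse-transcribed and amplified. Fragments labeled with 6-FAM are cut with HpaI and quantified by capillary electrophoresis; DMSO defines baseline.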

Experiment [5] is described as follows: ATG_DR4_LXR_CIS: Attagene CIS-FACTORIAL HepG2 Assay for human Liver X Receptor (LXR), DR4 submotif (AID 2282929). As to conditions: HepG2 Attagene DR4 cis-reporter, mRNA transcription; actives raise or lower the signal. The method, boiled down: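 Measures endogenous transcription factor activity via a DR4-driven reporter transcript in human HepG2 cells. Compounds incubated 24 h; mRNA quantified by RT-PCR and capillary electrophoresis, analysed as gain or loss of signal versus DMSO.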

In experiment [6] the target is Aryl hydrocarbon receptor (Homo sapiens) (UniProt P35869). In words: ATG_Ahr_CIS: Attagene CIS-FACTORIAL HepG2 Assay for human Aryl Hydrocarbon Receptor (Ahr) (AID 2282930). The following applies: HepG2 AhR cis-factorial reporter transcription; actives raise or lower the signal. The method, boiled down:
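HepG2, transient MRTU (cis) transfection, 24 h exposure. RNA → cDNA → PCR → 6-FAM primer extension → HpaI 2 h 37 C → CE. Fit: bidirectional, DMSO baseline.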

A short description of experiment [7]: ATG_AP_2_CIS: Attagene CIS-FACTORIAL HepG2 Assay for human Activator Protein 2 (AP-2) (AID 2282932). As to conditions: HepG2 AP-2 cis-reporter, Attagene transcription factor profiling; actives raise or lower the signal. The method, boiled down: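 Transiently transfected HepG2 cells are exposed to chemical for 24 h. Reporter transcripts are then measured as fluorescence following RT-PCR and capillary separation, and gain- or loss-of-signal is fitted relative to DMSO.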

The nature of experiment [8]: ATG_BRE_CIS: Attagene CIS-FACTORIAL HepG2 Assay for human Bone Morphogenetic Protein (BMP) Response Element (BRE) (AID 2282933). As to conditions: HepG2 BMP response element reporter, Attagene transcription factor profiling; actives raise or lower the signal. The method, boiled down:
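HepG2 cells transiently transfected with multiplexed cis-element reporter units were dosed with chemical for 24 h. Reporter mRNA was measured by RT-PCR with fluorescent labelling, HpaI digestion and capillary electrophoresis; bidirectional fitting relative to DMSO.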

Experiment [9] concerns the target Retinoic acid receptor alpha (Homo sapiens) (UniProt P10276). Kind of experiment: ATG_DR5_RAR_CIS: Attagene CIS-FACTORIAL HepG2 Assay for human Retinoic Acid Receptor Alpha (RARE), DR5 submotif (AID 2282934). The following applies: HepG2 Attagene cis-factorial RARE DR5 reporter, mRNA; actives raise or lower the signal. The method, boiled down: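 HepG2, transient cis-reporter transfection, 24 h exposure. mRNA readout: RT-PCR, FAM label, HpaI cut, capillary electrophoresis. DMSO baseline, gain/loss fitting.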

The target of experiment [10] is Transcription factor E2F1 (Homo sapiens) (UniProt Q01094). Kind of experiment: ATG_E2F_CIS: Attagene CIS-FACTORIAL HepG2 Assay for human E2F Transcription Factor 1 (AID 2282935). As to conditions: HepG2 Attagene cis-reporter, E2F reporter RNA transcripts; actives raise or lower the signal. The method, boiled down:
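Fluorescent RT-PCR products, digested with HpaI for 2 h at 37 C, are separated by capillary electrophoresis. Source RNA comes from transfected HepG2 cultures treated for 24 h.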

The nature of experiment [11]: ATG_E_Box_CIS: Attagene CIS-FACTORIAL HepG2 Assay for human Enhancer Box (E-box) (AID 2282936). The following applies: HepG2 E-box cis-reporter transcription, actives raise or lower the signal. The method, boiled down: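 Fluorescent reporter fragments separated by capillary electrophoresis gave the signal; mRNA came from HepG2 cells transfected with cis-element reporters and treated 24 h. Curves fitted bidirectionally relative to DMSO controls.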

Experiment [12] in a line: ATG_M_61_CIS: Attagene CIS-FACTORIAL HepG2 Assay for M61 Transcription Factor (Internal Marker) (AID 2282937). As to conditions: HepG2 Attagene CIS-FACTORIAL M61 internal marker reporter; actives raise or lower the signal. The method, boiled down:
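Fluorescence from labelled cDNA fragments, separated by capillary electrophoresis, quantifies reporter induction. HepG2 cells bearing transiently transfected cis-promoter MRTUs were incubated with test chemical for 24 h; DMSO defined baseline for gain/loss fitting.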

Experiment [13] is described as follows: ATG_EGR_CIS: Attagene CIS-FACTORIAL HepG2 Assay for human Early Growth Response 1 (EGR1) (AID 2282938). The following applies: HepG2 Attagene CIS-FACTORIAL EGR reporter mRNA; actives raise or lower the signal. The method, boiled down: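 Cell-based multiplex transcription assay: HepG2 carrying transfected cis-element reporter units, 24 h chemical treatment. Fluorescence from capillary electrophoresis of RT-PCR products gives mRNA levels; fitting is bidirectional relative to DMSO.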

Experiment [14] is described as follows: ATG_M_19_CIS: Attagene CIS-FACTORIAL HepG2 Assay for M19 Transcription Factor (Internal Marker) (AID 2282939). The following applies: HepG2 Attagene CIS-FACTORIAL M19 internal marker reporter; actives raise or lower the signal. The method, boiled down: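 HepG2 cells transiently transfected with cis-regulated multiple reporter transcription units were dosed for 24 h; reporter mRNA was quantified by RT-PCR, 6-FAM primer-extension labelling, HpaI digestion and capillary electrophoresis, with bidirectional fitting against DMSO baseline.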

Experiment [15] in a line: ATG_ERE_CIS: Attagene CIS-FACTORIAL HepG2 Assay for Estrogen Response Element (ERE) (AID 2282940). The following applies: HepG2 ERE cis-reporter, Attagene RNA transcript; actives raise or lower the signal. The method, boiled down: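 HepG2 cells transiently transfected with cis-promoter-driven multiplexed reporter transcription units report endogenous TF activity. After 24 h compound exposure, reporter mRNA is quantified by RT-PCR with capillary electrophoresis fluorescence; bidirectional fitting versus DMSO baseline.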

Experiment [16] can be described thus: ATG_Ets_CIS: Attagene CIS-FACTORIAL HepG2 Assay for human Erythroblast Transformation Specific (ETS) (AID 2282941). As to conditions: HepG2 ETS cis-reporter transcription, actives raise or lower the signal. The method, boiled down: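 Bidirectional fit versus DMSO of reporter mRNA signal, detected by RT-PCR and capillary electrophoresis in HepG2 cells transiently transfected with cis-element reporters and dosed 24 h.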

In experiment [17] the target is Hepatocyte nuclear factor 3-beta (Homo sapiens) (UniProt Q9Y261). Kind of experiment: ATG_FoxA2_CIS: Attagene CIS-FACTORIAL HepG2 Assay for human Forkhead box A2 (FOXA2) (AID 2282942). As to conditions: HepG2 cis-reporter transcription factor activity, 24 h; actives raise or lower the signal. The method, boiled down: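 In transiently transfected human HepG2 cells, promoter-driven reporter mRNA levels after 24 h chemical exposure are determined via RT-PCR with capillary electrophoresis. DMSO serves as baseline for bidirectional fitting.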
Hepatocyte nuclear factor 3-beta (Homo sapiens), sequence (Q9Y261 whole entry, looked up): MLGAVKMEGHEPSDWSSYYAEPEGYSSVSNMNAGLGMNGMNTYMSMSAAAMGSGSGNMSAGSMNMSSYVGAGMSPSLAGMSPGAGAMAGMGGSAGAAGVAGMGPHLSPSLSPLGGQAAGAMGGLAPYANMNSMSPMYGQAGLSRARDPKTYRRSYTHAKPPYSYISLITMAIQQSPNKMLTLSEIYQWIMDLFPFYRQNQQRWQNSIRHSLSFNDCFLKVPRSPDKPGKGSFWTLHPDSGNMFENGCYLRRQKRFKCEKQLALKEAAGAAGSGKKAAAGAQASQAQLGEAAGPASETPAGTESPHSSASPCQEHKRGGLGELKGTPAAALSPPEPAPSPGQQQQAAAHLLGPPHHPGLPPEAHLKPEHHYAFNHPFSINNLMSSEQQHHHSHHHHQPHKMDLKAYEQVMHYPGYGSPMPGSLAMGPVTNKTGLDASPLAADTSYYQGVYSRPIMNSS

Experiment [18] in a line: ATG_FoxO_CIS: Attagene CIS-FACTORIAL HepG2 Assay for human Forkhead box O (FoxO) (AID 2282943). As to conditions: HepG2 Attagene cis-reporter, FoxO element, mRNA; actives raise or lower the signal. The method, boiled down: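 Human hepatoma HepG2 cells carry transiently introduced reporter transcription units controlled by cis promoter elements. Chemical treatment lasted 24 h, and mRNA signal was compared with DMSO.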

Experiment [19] can be described thus: ATG_GATA_CIS: Attagene CIS-FACTORIAL HepG2 Assay for human GATA Binding Protein (AID 2282944). The following applies: HepG2 GATA cis-element reporter, Attagene multiplex mRNA; actives raise or lower the signal. The method, boiled down:
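HepG2 cells transiently transfected with multiplexed cis-element reporter units reflecting endogenous transcription factor activity; reporter mRNA measured after 24 h dosing by RT-PCR, 6-FAM labeling, HpaI digestion and capillary electrophoresis. Bidirectional fitting versus DMSO baseline.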

Experiment [20] is described as follows: ATG_AP_1_CIS: Attagene CIS-FACTORIAL HepG2 Assay for human Activator Protein 1 (AP-1) (AID 2282931). As to conditions: HepG2 Attagene cis-factorial AP-1 reporter mRNA; actives raise or lower the signal. The method, boiled down:
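Bidirectional concentration-response fitting against DMSO controls. Underlying signal: reporter mRNA from cis-promoter constructs in transiently transfected HepG2, measured after 24 h by RT-PCR and capillary electrophoresis.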

Here are results for 8 compounds from PubChem BioAssay (EPA / NIEHS).

Records with an inconclusive call do not appear. The source made the active and inactive calls. How the source made its calls, unless noted: active means hit-call score of the fitted dose curve at least 0.9, where 1 is the maximum; inactive means score below 0.9.

Transcription factor E2F1 (Homo sapiens), sequence (Q01094 whole entry, looked up): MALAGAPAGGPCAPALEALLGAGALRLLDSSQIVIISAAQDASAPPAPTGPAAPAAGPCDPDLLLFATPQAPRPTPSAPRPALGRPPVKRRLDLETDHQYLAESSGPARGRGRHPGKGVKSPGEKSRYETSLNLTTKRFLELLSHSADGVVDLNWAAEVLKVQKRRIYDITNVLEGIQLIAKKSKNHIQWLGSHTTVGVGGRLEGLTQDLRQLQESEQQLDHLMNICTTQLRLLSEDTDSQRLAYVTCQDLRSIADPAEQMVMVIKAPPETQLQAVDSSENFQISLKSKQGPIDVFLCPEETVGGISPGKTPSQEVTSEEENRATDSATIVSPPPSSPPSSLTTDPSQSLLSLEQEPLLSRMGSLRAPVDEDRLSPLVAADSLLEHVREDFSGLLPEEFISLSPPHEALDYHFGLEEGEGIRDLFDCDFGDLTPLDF
Retinoic acid receptor alpha (Homo sapiens), sequence (P10276 whole entry, looked up): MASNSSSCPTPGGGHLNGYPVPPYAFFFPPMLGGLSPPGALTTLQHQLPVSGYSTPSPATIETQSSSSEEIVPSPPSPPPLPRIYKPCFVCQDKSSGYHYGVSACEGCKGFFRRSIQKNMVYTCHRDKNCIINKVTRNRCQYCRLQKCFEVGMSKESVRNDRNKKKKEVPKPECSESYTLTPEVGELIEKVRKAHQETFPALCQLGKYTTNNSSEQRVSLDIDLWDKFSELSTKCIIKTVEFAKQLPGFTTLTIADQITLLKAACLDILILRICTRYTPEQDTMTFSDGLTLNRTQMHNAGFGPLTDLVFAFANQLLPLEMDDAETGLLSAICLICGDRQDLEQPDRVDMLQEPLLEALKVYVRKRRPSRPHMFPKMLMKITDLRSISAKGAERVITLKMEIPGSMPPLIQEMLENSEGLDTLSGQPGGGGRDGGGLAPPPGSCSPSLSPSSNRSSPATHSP
Aryl hydrocarbon receptor (Homo sapiens), sequence (P35869 whole entry, looked up): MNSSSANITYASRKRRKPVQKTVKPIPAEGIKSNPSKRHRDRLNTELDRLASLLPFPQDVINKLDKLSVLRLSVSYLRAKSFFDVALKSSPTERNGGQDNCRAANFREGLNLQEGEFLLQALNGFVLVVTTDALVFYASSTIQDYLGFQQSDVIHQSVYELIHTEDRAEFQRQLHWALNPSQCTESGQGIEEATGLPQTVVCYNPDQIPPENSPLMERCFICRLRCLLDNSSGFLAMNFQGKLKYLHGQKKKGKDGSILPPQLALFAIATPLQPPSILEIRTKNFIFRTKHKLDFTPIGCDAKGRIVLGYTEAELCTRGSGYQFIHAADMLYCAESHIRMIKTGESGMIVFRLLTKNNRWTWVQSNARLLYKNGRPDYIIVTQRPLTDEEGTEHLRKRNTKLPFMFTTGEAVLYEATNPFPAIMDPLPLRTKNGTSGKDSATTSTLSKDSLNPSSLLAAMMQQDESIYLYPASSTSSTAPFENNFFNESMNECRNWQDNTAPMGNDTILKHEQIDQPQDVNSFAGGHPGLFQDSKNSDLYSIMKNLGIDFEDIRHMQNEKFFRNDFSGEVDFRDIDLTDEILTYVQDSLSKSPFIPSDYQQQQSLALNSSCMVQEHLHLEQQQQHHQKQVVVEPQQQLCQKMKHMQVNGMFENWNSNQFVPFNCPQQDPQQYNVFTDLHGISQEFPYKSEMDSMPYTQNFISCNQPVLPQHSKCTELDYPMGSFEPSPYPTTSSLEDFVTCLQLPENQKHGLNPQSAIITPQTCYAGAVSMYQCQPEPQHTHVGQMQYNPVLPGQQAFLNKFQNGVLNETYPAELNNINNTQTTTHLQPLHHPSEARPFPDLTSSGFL

In the case of `CCCCCCCCCCCC(=O)OCC`, the compound was called inactive in experiment [1], in experiment [2], in experiment [3], in experiment [4], in experiment [5] and in experiment [6]. Further, the result in [7], in experiment [8], in experiment [9], in experiment [10], in [11] and in experiment [12] was inactive. For the same compound, the result in [13], in [14], in experiment [15], in [16], in experiment [17] and in experiment [18] was inactive. Besides, the outcome in experiment [19] was inactive.

The term AC50 denotes the concentration at which the activity in the assay is half-maximal. Take `Nc1ccc(C(=O)O)cc1`: the AC50 in [1] was 50 µM (active). Besides, the compound was classed as inactive in experiment [2], in experiment [3], in experiment [4], in experiment [5], in [6] and in [20]. The compound was classed as inactive in experiment [7], in experiment [9], in [10], in experiment [12], in experiment [14] and in [15]. The compound was called inactive in experiment [17] and in [19].

In the case of `OCCCc1ccccc1`, the compound was classed as inactive in experiment [1], in experiment [2], in experiment [3], in experiment [4], in [5] and in [6]. Further, the call in experiment [7], in experiment [8], in experiment [9], in experiment [10], in experiment [11] and in [12] was inactive. In addition, the result in experiment [14], in experiment [15], in experiment [17], in experiment [18] and in experiment [19] was inactive.

Consider `N#Cc1ccc(C(c2ccc(C#N)cc2)n2cncn2)cc1`, for which the result in [1], in experiment [2], in experiment [3], in experiment [4], in [5] and in [6] was inactive. In addition, the call in [7], in experiment [8], in experiment [10], in [12], in experiment [13] and in experiment [14] was inactive. The call in [15], in experiment [16], in experiment [17] and in experiment [19] was inactive.

For the compound `C[Si](C)(C)N[Si](C)(C)C`, the call in [1], in [2], in [3], in experiment [4], in experiment [6] and in [20] was inactive. The compound was classed as inactive in experiment [7], in [8], in experiment [9], in [10], in [12] and in [13]. For the same compound, the compound was called inactive in experiment [14], in experiment [15], in [16], in experiment [17] and in [19].

With `CC1(C)CC(O)CC(C)(C)N1[O]`, the compound was classed as inactive in experiment [1], in experiment [2], in experiment [3], in experiment [6], in experiment [7] and in experiment [8]. The compound was called inactive in [9], in [10], in experiment [11], in experiment [12], in [13] and in experiment [14]. Moreover, the outcome in experiment [15], in experiment [16], in experiment [17], in [18] and in [19] was inactive. Also, the AC50 in experiment [4] was 26.2 µM (active); in experiment [20] it was 26.6 µM (active).

Regarding `C=C(C)C1CC=C(C)C(OC(C)=O)C1` (stereo not drawn), the outcome in experiment [1], in experiment [2], in experiment [3], in experiment [4], in experiment [6] and in [20] was inactive. Besides, the call in [7], in [8], in [10], in [12], in experiment [13] and in [14] was inactive. In addition, the call in experiment [15], in experiment [17], in [18] and in experiment [19] was inactive.

On to `CC(C)(C)C1CCC(=O)CC1`, for which the compound was called inactive in experiment [1], in experiment [3], in experiment [4], in experiment [6], in [20] and in experiment [7]. Further, the call in experiment [8], in experiment [9], in experiment [10], in experiment [11], in [12] and in experiment [13] was inactive. Moreover, the compound was called inactive in [14], in [15], in experiment [16], in experiment [17], in experiment [18] and in experiment [19]. The AC50 in [5] was 160 µM (active).
